High-throughput results (PubChem)
L major viab: inhibitors of Leishmania major promastigote growth | inhibition, % at 10 µM | AID 1063 | 9% of 200,000 active | Leishmania major promastigotes, resazurin fluorescence viability; in the data active means inhibition above about 50%;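 further: promastigotes grown with compound for 44 hours at 28 °C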
Cl transport mod: modulators of human KCC2 chloride dependent transport; Q9H2X9; KCC2 cells, thallium flux FluoZin-2 fluorescence; B-score of Tl+ flux slope (higher = more flux/activation; lower = inhibition) at 10 µM; 2.2% of 190,000 active;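 active means thallium flux slope and its plate-corrected score both differing from the plate sample mean at a set confidence after two filtering rounds, in either direction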;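 further: slope of fluorescence scaled to starting intensity during 10 to 20 s after thallium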
Target sequence (Q9H2X9 whole entry, looked up): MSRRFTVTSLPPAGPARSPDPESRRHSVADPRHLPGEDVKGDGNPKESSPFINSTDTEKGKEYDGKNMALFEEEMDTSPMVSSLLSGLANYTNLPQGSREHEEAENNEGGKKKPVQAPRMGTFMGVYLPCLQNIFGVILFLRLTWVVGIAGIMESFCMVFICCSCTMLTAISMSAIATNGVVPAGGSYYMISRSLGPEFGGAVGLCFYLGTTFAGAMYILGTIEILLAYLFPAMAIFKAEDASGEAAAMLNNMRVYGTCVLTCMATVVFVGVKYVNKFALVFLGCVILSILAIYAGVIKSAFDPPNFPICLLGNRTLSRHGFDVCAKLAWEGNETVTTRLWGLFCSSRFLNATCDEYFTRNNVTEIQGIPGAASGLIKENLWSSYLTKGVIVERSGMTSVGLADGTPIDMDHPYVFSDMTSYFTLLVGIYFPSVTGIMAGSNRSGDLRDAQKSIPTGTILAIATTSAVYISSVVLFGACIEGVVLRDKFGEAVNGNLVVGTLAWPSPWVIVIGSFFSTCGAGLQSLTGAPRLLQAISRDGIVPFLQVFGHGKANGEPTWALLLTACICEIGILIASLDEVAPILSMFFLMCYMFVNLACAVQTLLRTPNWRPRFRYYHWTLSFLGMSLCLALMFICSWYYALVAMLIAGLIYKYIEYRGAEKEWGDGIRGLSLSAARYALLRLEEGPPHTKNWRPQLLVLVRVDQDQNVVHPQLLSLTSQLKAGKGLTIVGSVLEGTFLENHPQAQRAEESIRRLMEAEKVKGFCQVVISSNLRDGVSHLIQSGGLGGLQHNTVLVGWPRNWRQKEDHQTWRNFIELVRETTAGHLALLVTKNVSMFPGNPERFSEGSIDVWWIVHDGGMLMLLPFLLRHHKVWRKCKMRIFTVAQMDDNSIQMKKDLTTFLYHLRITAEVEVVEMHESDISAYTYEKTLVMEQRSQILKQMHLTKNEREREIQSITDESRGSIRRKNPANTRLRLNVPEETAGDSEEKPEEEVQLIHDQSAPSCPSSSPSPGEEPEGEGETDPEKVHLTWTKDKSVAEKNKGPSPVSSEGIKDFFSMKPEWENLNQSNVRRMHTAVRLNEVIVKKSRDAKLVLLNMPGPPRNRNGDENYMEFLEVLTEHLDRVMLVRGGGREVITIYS
ROMK primary: modulates human ROMK potassium channel activity; P48048; B-score at 10 µM; 2% of 130,000 active; Tet-inducible ROMK, thallium flux fluorescence; actives lie on both sides;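 active means signal ratio slope over the read window, or its plate-corrected B-score, at least 3 SD from the plate mean, either direction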;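 further: B-score of the F/F0 ratio slope over 7 to 12 s after thallium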
WT yeast gro inh: growth inhibition of WT yeast, mitochondrial fusion screen; mitochondrial fusion phenotypic screen, WT strain; inhibition, % at 10 µM; 2.1% of 190,000 active; in the data active means inhibition above about 58%; tested in S. cerevisiae
Calpain2 inh: blocks pig calpain II enzyme activity | 0.37% of 220,000 active | AID 1236 | purified calpain II, fluorogenic peptide substrate, 30 min | inhibition, % at 16 µM;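 active means inhibition above about 50%, limit read from the data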
Each line names hits and unclear results; the compound was inactive in the other large screens. Hits are enriched below; roughly 12% of the tested compounds scored in any of these assays.

CC(C(=O)NCC1CCCO1)c1ccc([N+](=O)[O-])cc1 (stereo not given)	none
S=c1[nH]nc(CCc2ccccc2)n1Cc1ccccc1	none (no result: Cl transport mod, ROMK primary)
Brc1ccccc1OCCCN1CCCCCC1	L major viab 90
Cc1ccc(C2=NOC(=O)/C2=C\C=C\c2ccccc2)cc1	L major viab 100.5
O=C(NC1CC1)C1=C[C@@H](c2csc3ccccc23)C[C@@H](OCCCCO)O1	none (no result: L major viab, ROMK primary, WT yeast gro inh)
COc1ccc(NC(=O)c2cc(OC)c(OC)c(OC)c2)cc1S(=O)(=O)N1CCCCC1	none
O=C(N/N=C/c1cc(Cl)ccc1O)c1ccc(Br)cc1	L major viab 99
Cc1cc(N2CCN(C)CC2)nc2ccc(NC(=S)N3CCCCCC3)cc12	none
Cc1ccc(NC(=O)Cc2nnc(SCC(=O)c3ccc(Br)cc3)n2C)cc1Cl	none
O=C(NCc1ccc2c(c1)OCO2)c1cc2n(n1)C(C(F)(F)F)CC(c1ccc3c(c1)OCO3)N2 (stereo not given)	none (no result: ROMK primary)
Oc1ccccc1Nc1nc(NCc2ccccc2)c2ccccc2n1	L major viab 100.4, WT yeast gro inh 86.0
O=C(NNC(=O)c1cc(O)c(O)c(O)c1)NC1CCCCC1	L major viab 92 (no result: ROMK primary)
Cc1c(C(=O)N2CCC(Cc3ccccc3)CC2)cccc1[N+](=O)[O-]	none
CC(=O)N(CCC1(c2ccc(C)cc2)CCOC(C(C)C)C1)Cc1ccco1 (stereo not given)	none (no result: L major viab, ROMK primary, WT yeast gro inh)
CCOC(=O)NC(c1ccc(C(C)C)cc1)C(Cl)(Cl)Cl (stereo not given)	WT yeast gro inh 69
c1ccc(COc2ccc(OCCCN3CCCC3)cc2)cc1	L major viab 100
Cc1ccc(C)c(C(C)NC(=O)c2ccccc2Br)c1 (stereo not given)	none
CCCCCC(=O)N/N=C(\C)c1ccccn1	L major viab 93 (no result: ROMK primary)
CC1=NN(c2ccccc2)C(=O)/C1=C\c1cn(-c2ccccc2)nc1C	none
COc1ccc(NC2=C(C(C)=O)C(c3ccc4c(c3)OCO4)C(C(C)=O)C(C)(O)C2)cc1 (stereo not given)	none (no result: Cl transport mod, ROMK primary)
FC(F)(F)c1nc2nncn2c2c1CCCCC2	none (no result: ROMK primary)
O=S(=O)(c1ccc(NC(=S)NN=C(Cc2ccccc2)Cc2ccccc2)cc1)N1CCOCC1	L major viab 92.4 (no result: Cl transport mod, ROMK primary)
CCCC(=O)OC(C(=O)Nc1cc(C(F)(F)F)ccc1Cl)c1ccccc1 (stereo not given)	L major viab 90 (no result: ROMK primary)
COc1ccc(OC2C(=O)N(Cc3ccc4c(c3)OCO4)C2c2sccc2C)cc1 (stereo not given)	L major viab 92.0 (no result: ROMK primary)
Cc1occc1-c1nnc(SCC(=O)N(C)C)o1	none (no result: Cl transport mod)
O=C(Nc1ccccc1)c1cc2c(=O)c3ccccc3oc2nc1C(F)(F)F	none (no result: ROMK primary)
CC(OC(=O)c1ccc2ncsc2c1)C(=O)N1CCCC1 (stereo not given)	none
CN1C(c2ccc(F)cc2)=CS/C1=C(/C#N)c1nnc(N2CCOCC2)n1-c1ccccc1	L major viab 56 (no result: ROMK primary)
C/C=C/C=N/NC(=O)CN(c1ccc(Br)cc1)S(=O)(=O)c1ccccc1	none
COc1ccccc1OCCNC(=O)/C=C/c1ccc([N+](=O)[O-])cc1	none
CCc1nc(NC(=O)NS(=O)(=O)c2ccccc2C(=O)OC)nc(OC)n1	none
Cc1ccc(S(=O)(=O)N2CCN(C(=O)CN3CCc4ccccc4C3)CC2)cc1	L major viab 88 (no result: Cl transport mod)
COc1cc(/C=N/NC(=O)c2cc(-c3ccco3)nc3ccccc23)cc(OC)c1O	none (no result: L major viab, ROMK primary, WT yeast gro inh)
Cc1ccc(/C=N/n2c(-c3ccncc3)n[nH]c2=S)cc1	none (no result: ROMK primary)
CCOc1ccc(N(CC(=O)N/N=C/c2cc(Br)c(C)o2)S(C)(=O)=O)cc1	none (no result: ROMK primary)
CCOC(=O)c1c(C)n(CC(O)CN(CC)CC)c2cc(Br)c(OC)cc12 (stereo not given)	L major viab 89 (no result: Cl transport mod)
Cc1nc(-c2coc3c(CN(C)C)c(O)ccc3c2=O)cs1	none (no result: Cl transport mod)
CCOc1ccc(C(=O)Nc2ccc(-c3cc4ccccc4oc3=O)c(C)c2)cc1[N+](=O)[O-]	L major viab 55.5
Cc1c(C#N)c(N=CN(C)C)c(C(=O)c2ccc(Br)cc2)n1-c1ccccc1	L major viab 100.1
CCc1ccc(CNc2ccc(O)cc2)cc1	L major viab 98 (no result: ROMK primary)
CC(C)C(=O)N1CCN(c2ccc(NC(=O)c3ccc([N+](=O)[O-])o3)cc2Cl)CC1	L major viab 100.7, WT yeast gro inh 93.6
COc1cc2c(cc1NC(=O)C(C)OC(=O)c1ccc(S(=O)(=O)Nc3ccccc3Cl)cc1)oc1ccccc12 (stereo not given)	none
NC(=O)C1CCCN(Cc2ccc(Cl)cc2)C1 (stereo not given)	L major viab 78.8 (no result: Cl transport mod, ROMK primary)
Cc1[nH][nH]c(=O)c1C(c1ccc([N+](=O)[O-])cc1)c1c(C)[nH][nH]c1=O	none (no result: L major viab, ROMK primary, WT yeast gro inh)
COC(=O)/C(=C\c1cc(OC)c(OC)c(OC)c1)c1nc2ccccc2[nH]1	L major viab 99
OCc1ccnc2c(O)cccc12	L major viab 100 (no result: ROMK primary)
CN1/C(=C\C(=O)c2cccs2)C(C)(C)c2ccccc21	none
CCN1CCCC1CNC(=O)c1ccc(N2CCCC2=O)cc1 (stereo not given)	none (no result: ROMK primary)
N/C(=N\O)c1cccc(CS(=O)(=O)c2ccccn2)c1	none (no result: L major viab, ROMK primary, WT yeast gro inh)
COc1ccc(NS(=O)(=O)c2cc(OCC(N)=O)c(C)cc2Cl)cc1	L major viab 76.0
Nc1nc(CN2CCN(Cc3ccc4c(c3)OCO4)CC2)nc(Nc2ccccc2)n1	L major viab 72 (no result: ROMK primary)
Cc1cc(C(=O)CCl)c(C)n1-c1cccc(S(=O)(=O)N2CCOCC2)c1	L major viab 101
COc1ccc(C(=O)Sc2ccc(Cl)cc2)cc1OC	L major viab 54
O=C(NCCC1=CCCCC1)c1cc(-c2ccncc2)nc2ccccc12	none
CCCCOc1ccc(C(=O)Nc2ccc(SC(F)F)cc2)cc1OC	L major viab 70.8
COc1cc(OC)c(OC)cc1/C=N/Nc1nc2ccccc2[nH]1	none (no result: L major viab, ROMK primary, WT yeast gro inh)
CC1CN(S(=O)(=O)c2cccc(C(=O)OCc3cc(=O)oc4cc(O)ccc34)c2)CC(C)O1 (stereo not given)	L major viab 95.9 (no result: Cl transport mod, ROMK primary, Calpain2 inh)
O=C1NC(c2ccccc2)=C(c2nc3ccccc3s2)C(c2ccc(F)cc2)N1 (stereo not given)	L major viab 51 (no result: ROMK primary)
COc1cc(NC(=O)CSc2nc3ccccc3n2-c2ccccc2)c(C)cc1[N+](=O)[O-]	L major viab 55
COc1ccc(CCNCc2ccc(OCc3ccc(Cl)nc3)c(OC)c2)cc1OC	L major viab 90
COC(=O)c1c(NC(NC(=O)C(C)(C)C)C(Cl)(Cl)Cl)sc2c1CCC2 (stereo not given)	L major viab 51, WT yeast gro inh 71 (no result: ROMK primary)
Cc1ccc(-c2cnc3c(Cl)c(C)nn3c2)cc1	none
Cn1c(=O)c2c(nc(CN3CCc4ccccc4C3)n2Cc2ccccc2F)n(C)c1=O	L major viab 61 (no result: Cl transport mod)
CCOC(=O)Cc1csc(SCC(=O)/C(C#N)=C(\C)N)n1	none (no result: ROMK primary)
